Measured values from PubChem BioAssay AID2108 (National Center for Advancing Translational Sciences (NCATS), 2009).
Inconclusive results are not listed. Calls come from the whole dose curve; as a rule, active = well fitted curve in the direction sought with a large enough effect; inconclusive = small, poorly fitted or top-dose-only effect, or effect the other way, or another doubt; inactive = no such curve, though single readings can be large or run the other way.

Target: Alpha-galactosidase A (Homo sapiens) (UniProt P06280)
Assay: Confirmation of Inhibitors of Human alpha-Galactosidase Using Spleen Homogenate; note: 0% is about no effect
Settings: alpha-galactosidase enzyme activity; series mostly up to 56.2 µM; activity change: at the top concentration
Summary of the method: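 Human spleen homogenate (1 ug) with 1 mM 4-methylumbelliferyl-alpha-D-galactopyranoside in citrate-phosphate pH 5.0, 0.01% Tween-20, 37C 40 min; compounds 0.5 nM–58 uM final. Stopped at pH 10, fluorescence Ex 365/Em 440; AC50 from Hill fits.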

Sequence of Alpha-galactosidase A (Homo sapiens) (P06280 32-429 limits assumed): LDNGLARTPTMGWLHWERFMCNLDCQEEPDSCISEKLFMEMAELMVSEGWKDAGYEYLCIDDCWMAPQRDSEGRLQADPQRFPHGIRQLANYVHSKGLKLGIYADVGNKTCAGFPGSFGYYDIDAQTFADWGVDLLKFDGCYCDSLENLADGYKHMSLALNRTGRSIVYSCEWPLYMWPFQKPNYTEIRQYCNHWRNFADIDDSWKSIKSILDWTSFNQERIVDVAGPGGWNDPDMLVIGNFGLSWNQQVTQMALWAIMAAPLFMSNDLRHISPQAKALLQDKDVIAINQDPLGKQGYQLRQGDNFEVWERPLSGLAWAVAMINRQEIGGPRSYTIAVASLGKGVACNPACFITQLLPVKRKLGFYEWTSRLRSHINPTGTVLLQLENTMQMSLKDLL

Activity change, inactive:
CCCc1cc(-c2nc(N)ncc2-c2ccc3c(c2)OCCCO3)c(O)cc1OC -7.45%
COc1ccc(/C=c2\s/c(=C/C(=O)c3ccc(C)cc3)[nH]c2=O)cc1OC -12.8% [at 23.6 µM]
O=c1oc2ccccc2cc1-c1csc(Cc2nc3c(s2)CCCC3)n1 8.5%
N#Cc1c(N2CCN(c3ccc(F)cc3)CC2)nc(N)c2c(N)nc3c(c12)CC(=O)N3C1CC1 -2.17%
C(=C/c1nccc2c1[nH]c1ccccc12)/c1ccc2c(c1)OCO2 23.5%
Cc1sc(-c2cc3c(ccc4ccccc43)oc2=O)nc1-c1ccccc1 6.32%
Cc1cc(NC(=O)C(C)(C)C)cc(-c2nc3ncccc3o2)c1O -4.83%
O=C(CSc1n[nH]c(-c2ccccc2)n1)c1ccc(O)c(O)c1 -0.0554%
CC(C)NCC(O)COc1cccc2[nH]ccc12 (configuration not stated) -0.401%
CC(=O)Oc1ccc2cc(-c3nc(-c4ccccc4)c(C)s3)c(=O)oc2c1 6.44%
O=c1ccc2cc(O)c(O)cc2o1 5.16%
C[C@H](NC(=O)/C(C#N)=C/c1ccc(O)c(O)c1)c1ccccc1 3.29%
OCC(CO)NC1C[C@](O)(CO)[C@@H](O)[C@H](O)[C@H]1O (some centres not stated) 2.15% [at 287 µM]
CSc1ccccc1NC(=O)CN(C)CC(=O)NCc1ccccc1 1.93% [at 23.6 µM]
O=C(Cn1c(=O)n(Cc2ccccc2)c(=O)c2sc3ccccc3c21)Nc1ccccc1 -5.67%
O=S(=O)(c1ccccc1)N1CCN(c2ccccc2)CC1 0.829%
CCc1cc(-c2n[nH]c(C)c2-c2nc3ccccc3n2C)c(O)c(CN2CCN(C)CC2)c1O 4.12%
Cc1cc(C)nc(SCc2cc(=O)c(OC(=O)c3ccco3)co2)n1 2.16% [at 23.6 µM]
CC(N=C(NC#N)Nc1ccncc1)C(C)(C)C (configuration not stated) -1.81%
CCOC(=O)CCc1cccc2c1CCC2=O 10.5% [at 23.6 µM]
COc1cc([C@@H]2c3cc4c(cc3[C@@H](OC3OC5COC(C)OC5C(O)C3O)[C@H]3COC(=O)[C@H]23)OCO4)cc(OC)c1O (some centres not stated) -6.56%
CCOC(=O)C(CC)Sc1ncnc2c1c(-c1ccccc1)cn2-c1ccc(OC)cc1 (configuration not stated) -3.87%
COc1ccc(OC)c(/C=C/C(=O)N(C)CC(=O)Nc2ccc(C)cc2)c1 11.4% [at 23.6 µM]
CCC(=O)N1CCN(c2ccc(Cl)cc2NC(=O)c2ccc(N3CCCC3)c([N+](=O)[O-])c2)CC1 3.89% [at 23.6 µM]
CCOC(=O)Cc1csc(NC(=O)NC2(C(F)(F)F)Oc3cc(Cl)c(Cl)cc3O2)n1 1.02%
CC(=O)Nc1c(S(=O)(=O)c2ccccc2)c2nc3ccccc3nc2n1Cc1ccccc1 48.2%
O=S(=O)(c1ccc(F)cc1)N1CCOCC1 2.82%
Cc1ccc(-c2cc(C(=O)N/N=C/c3c(C)nn(-c4ccccc4)c3C)n[nH]2)s1 2.27%
C=CCn1c2ccccc2c2nnc(SCC(=O)NC(C(=O)OC)C(C)C)nc21 (configuration not stated) 3.19% [at 23.6 µM]
COCCn1c(=NC(=O)c2ccc3c(c2)OCO3)c(C#N)cc2c(=O)n3cccc(C)c3nc21 2.06% [at 23.6 µM]
COc1ccccc1NCC(=O)c1ccc(C)c(C)c1 -6.57%
Cc1ccc(C2NC(=O)c3c(sc4c3CCN(C)C4)N2)s1 (configuration not stated) 8.42%
COc1ccc(C(=O)N2CCN(c3ccc([N+](=O)[O-])c(NCCc4ccc(OC)c(OC)c4)c3)CC2)cc1 8.32%
N#C/C(=C\c1cc(O)c(O)c(O)c1)C(N)=O 5.7% [at 23.6 µM]
Cc1c(C#N)c(N)nc2c3c(sc12)NC(=O)CC3c1ccc(Cl)cc1 (configuration not stated) 8.86%
CCCCn1c(CN2CCN(c3cccc(Cl)c3)CC2)nc2c1c(=O)n(C)c(=O)n2C 0.243% [at 23.6 µM]
O=S(=O)(c1ccccc1F)N1CCOCC1 10.5%
